This note sets out measurements from ChEMBL document CHEMBL3988442, “University of Dundee, Small-Polar-MMV Screening Library” (2021).

Common to all, as to parameters: scale not given: direction of the effect not stated beside the values
Test [1] deals with Protein translocase subunit SecA (Escherichia coli (strain K12)) (UniProt P10408). Put plainly: Assay to Identify E. coli SecA ATPase Inhibitors. It counts as functional. Particulars: 30 µM.
The target in test [2] is T1, Ubiquitin-activating enzyme e1, putative (Leishmania donovani (strain BPK282A1)) (UniProt E9BSI1).
T1 sequence (whole entry): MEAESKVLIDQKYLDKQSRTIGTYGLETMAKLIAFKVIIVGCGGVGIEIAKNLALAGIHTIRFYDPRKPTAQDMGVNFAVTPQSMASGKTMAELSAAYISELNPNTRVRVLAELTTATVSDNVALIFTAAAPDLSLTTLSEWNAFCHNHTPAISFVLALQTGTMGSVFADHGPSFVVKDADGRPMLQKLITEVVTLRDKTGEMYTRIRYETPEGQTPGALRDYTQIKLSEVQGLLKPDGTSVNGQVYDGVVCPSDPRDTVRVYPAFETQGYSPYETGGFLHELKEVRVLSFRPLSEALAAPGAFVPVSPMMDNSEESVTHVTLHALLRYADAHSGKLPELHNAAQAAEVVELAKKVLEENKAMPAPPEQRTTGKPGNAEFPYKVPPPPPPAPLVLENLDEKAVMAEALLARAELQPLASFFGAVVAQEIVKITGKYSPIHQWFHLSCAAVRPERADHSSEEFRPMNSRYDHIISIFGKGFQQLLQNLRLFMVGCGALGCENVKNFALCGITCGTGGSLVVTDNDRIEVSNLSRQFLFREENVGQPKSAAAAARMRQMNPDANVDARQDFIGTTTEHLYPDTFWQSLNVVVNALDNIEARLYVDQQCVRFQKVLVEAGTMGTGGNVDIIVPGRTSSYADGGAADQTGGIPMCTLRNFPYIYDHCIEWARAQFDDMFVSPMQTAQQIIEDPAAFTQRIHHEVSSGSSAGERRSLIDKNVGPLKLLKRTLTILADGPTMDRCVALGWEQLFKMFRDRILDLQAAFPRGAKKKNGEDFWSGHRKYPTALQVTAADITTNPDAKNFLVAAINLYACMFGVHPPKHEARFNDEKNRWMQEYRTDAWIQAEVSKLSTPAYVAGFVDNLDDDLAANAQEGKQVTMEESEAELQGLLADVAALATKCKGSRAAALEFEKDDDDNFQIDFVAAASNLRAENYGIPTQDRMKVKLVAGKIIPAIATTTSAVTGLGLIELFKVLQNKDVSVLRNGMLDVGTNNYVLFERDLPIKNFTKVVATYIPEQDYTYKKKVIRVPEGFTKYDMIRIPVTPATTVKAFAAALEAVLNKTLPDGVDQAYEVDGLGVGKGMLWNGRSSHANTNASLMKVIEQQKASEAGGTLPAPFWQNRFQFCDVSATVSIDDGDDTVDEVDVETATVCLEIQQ
The experiment in a line: Leishmania donovani Ubiquitin Activating Enzyme (LdE1). The note with it: 30 µM. The format is functional.

Test [3] addresses Sialic acid-binding Ig-like lectin 9 (Homo sapiens) (UniProt Q9Y336). Put plainly: Hs-Siglec9 ALPHAscreen SOP 20170721. The note with it: 10 µM.
A further test relates to Trypanosoma cruzi. The experiment in a line: Trypanosoma cruzi phosphomannomutase and mannose-1-phosphate guanylyltransferase assay. It counts as functional. Particulars: 10 µM.
Test [4] has as its target T2, Arginase-2, mitochondrial (Homo sapiens) (UniProt P78540).
T2 sequence (whole entry): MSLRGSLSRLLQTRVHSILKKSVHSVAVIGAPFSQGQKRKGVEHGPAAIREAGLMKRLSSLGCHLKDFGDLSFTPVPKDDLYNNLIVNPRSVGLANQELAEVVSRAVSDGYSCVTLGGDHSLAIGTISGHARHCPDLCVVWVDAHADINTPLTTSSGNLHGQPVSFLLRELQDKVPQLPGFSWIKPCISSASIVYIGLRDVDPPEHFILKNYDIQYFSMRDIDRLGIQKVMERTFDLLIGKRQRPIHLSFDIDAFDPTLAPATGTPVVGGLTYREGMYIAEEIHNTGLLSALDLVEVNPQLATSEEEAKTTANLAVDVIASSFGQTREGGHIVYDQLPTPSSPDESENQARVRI
Put plainly: in vitro enzyme assay to detect the production of urea directly proportional to the activity of Arginase II. Further: in the data most compounds retested in dose-response had high values. The note with it: 33.3 µM. The format is functional.

Test [5] addresses T3, Proteasome subunit beta (Trypanosoma cruzi) (UniProt O96673).
T3 sequence (whole entry): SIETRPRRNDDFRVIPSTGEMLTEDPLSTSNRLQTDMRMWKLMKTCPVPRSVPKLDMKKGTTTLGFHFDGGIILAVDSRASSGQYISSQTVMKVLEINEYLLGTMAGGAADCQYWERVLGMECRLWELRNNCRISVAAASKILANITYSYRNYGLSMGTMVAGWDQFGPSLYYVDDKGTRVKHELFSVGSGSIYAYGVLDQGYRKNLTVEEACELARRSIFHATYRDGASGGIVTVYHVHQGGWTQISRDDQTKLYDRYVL
Put plainly: Trypanosoma cruzi proteasome chymotrypsin-like activity (TcProtChymo) assay. Further: in the data most compounds retested in dose-response had high values. Particulars: 9.37 µM. It counts as functional.

The species named for the next test is Homo sapiens. The experiment in a line: To identify inhibition of the IFN signalling (Jak-Stat) pathway via expression of an eGFP reporter gene under the control of an IFN-stimulated response element (ISRE) containing MxA promoter. The note with it: 30 µM. It counts as functional.
Test [6] deals with T4, Tyrosyl-tRNA synthetase, putative (Trypanosoma cruzi (strain CL Brener)) (UniProt Q4DSP6).
T4 sequence (whole entry): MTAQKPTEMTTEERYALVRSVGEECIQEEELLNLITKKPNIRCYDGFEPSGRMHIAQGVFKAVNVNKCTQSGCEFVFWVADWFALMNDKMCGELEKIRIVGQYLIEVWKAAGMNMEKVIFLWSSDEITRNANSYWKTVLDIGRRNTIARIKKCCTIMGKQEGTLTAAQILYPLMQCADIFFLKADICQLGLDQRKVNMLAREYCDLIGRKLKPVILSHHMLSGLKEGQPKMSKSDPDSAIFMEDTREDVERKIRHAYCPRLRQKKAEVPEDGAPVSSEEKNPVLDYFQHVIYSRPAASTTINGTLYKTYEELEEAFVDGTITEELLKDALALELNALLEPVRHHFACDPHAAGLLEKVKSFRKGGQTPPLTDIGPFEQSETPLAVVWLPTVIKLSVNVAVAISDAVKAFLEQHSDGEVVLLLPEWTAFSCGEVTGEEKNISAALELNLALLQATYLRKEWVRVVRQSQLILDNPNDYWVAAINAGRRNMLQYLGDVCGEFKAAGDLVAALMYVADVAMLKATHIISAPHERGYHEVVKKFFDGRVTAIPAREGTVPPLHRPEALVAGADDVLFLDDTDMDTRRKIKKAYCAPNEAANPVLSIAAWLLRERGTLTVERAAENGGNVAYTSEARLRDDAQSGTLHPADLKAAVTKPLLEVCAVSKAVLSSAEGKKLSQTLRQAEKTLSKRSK
Put plainly: Trypanosoma cruzi tyrosyl tRNA synthetase (TcYRS) _High Tyrosine SOP. Further: in the data most compounds retested in dose-response had high values. It counts as functional. Particulars: 30 µM.

For test [7], the target named is T4, Tyrosyl-tRNA synthetase, putative (Trypanosoma cruzi (strain CL Brener)). The experiment in a line: Trypanosoma cruzi tyrosyl tRNA synthetase (TcYRS) SOP. The format is functional. The note with it: 30 µM.
The target of test [8] is Chromo domain-containing protein 1 (Saccharomyces cerevisiae (strain ATCC 204508 / S288c) (Baker's yeast)) (UniProt P32657). The experiment in a line: ScCHD-1 Enzyme Inhibition Assay. Further: in the data most compounds retested in dose-response had high values. The format is functional. Particulars: 30 µM.

For part of these data: Measured potencies and affinities stand elsewhere.

Protein translocase subunit SecA (Escherichia coli (strain K12)), sequence (P10408 whole entry): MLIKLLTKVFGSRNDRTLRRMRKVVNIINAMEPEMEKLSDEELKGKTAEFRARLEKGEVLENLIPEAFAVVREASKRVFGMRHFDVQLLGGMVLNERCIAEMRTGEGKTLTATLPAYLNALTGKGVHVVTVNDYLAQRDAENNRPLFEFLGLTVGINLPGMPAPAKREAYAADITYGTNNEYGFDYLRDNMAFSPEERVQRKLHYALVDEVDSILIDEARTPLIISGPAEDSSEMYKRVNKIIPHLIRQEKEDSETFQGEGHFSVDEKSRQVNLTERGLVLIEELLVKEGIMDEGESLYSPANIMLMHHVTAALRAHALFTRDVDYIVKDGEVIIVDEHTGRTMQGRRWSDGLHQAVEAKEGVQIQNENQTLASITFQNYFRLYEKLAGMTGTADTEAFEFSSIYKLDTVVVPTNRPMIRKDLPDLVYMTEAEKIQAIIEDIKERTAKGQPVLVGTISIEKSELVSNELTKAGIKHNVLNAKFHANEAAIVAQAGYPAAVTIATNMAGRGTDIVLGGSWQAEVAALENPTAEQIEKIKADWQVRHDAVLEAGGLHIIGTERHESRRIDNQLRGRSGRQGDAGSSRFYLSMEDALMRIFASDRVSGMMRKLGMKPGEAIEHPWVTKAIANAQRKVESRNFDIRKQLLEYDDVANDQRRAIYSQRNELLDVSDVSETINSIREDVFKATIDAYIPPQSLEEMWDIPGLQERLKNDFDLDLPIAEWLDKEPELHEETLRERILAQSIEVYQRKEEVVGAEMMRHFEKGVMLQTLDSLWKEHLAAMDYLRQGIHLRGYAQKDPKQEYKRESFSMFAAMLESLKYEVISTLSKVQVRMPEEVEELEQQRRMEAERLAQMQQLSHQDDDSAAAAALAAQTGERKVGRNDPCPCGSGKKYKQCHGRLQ
Sialic acid-binding Ig-like lectin 9 (Homo sapiens), sequence (Q9Y336 whole entry): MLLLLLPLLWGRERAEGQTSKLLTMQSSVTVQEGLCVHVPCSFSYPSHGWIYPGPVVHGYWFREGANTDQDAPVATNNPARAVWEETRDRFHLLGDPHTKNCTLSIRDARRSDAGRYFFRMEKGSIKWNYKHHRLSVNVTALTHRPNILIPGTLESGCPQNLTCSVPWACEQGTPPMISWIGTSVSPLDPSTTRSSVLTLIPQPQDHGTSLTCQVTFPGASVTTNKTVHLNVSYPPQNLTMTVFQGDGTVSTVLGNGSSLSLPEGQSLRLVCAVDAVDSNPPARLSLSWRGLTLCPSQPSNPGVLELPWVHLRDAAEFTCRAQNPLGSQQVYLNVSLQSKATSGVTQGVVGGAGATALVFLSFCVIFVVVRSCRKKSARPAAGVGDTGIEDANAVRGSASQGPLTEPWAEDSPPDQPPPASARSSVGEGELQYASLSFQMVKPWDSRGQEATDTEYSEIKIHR
Chromo domain-containing protein 1 (Saccharomyces cerevisiae (strain ATCC 204508 / S288c) (Baker's yeast)), sequence (P32657 whole entry, the tested form may be a part): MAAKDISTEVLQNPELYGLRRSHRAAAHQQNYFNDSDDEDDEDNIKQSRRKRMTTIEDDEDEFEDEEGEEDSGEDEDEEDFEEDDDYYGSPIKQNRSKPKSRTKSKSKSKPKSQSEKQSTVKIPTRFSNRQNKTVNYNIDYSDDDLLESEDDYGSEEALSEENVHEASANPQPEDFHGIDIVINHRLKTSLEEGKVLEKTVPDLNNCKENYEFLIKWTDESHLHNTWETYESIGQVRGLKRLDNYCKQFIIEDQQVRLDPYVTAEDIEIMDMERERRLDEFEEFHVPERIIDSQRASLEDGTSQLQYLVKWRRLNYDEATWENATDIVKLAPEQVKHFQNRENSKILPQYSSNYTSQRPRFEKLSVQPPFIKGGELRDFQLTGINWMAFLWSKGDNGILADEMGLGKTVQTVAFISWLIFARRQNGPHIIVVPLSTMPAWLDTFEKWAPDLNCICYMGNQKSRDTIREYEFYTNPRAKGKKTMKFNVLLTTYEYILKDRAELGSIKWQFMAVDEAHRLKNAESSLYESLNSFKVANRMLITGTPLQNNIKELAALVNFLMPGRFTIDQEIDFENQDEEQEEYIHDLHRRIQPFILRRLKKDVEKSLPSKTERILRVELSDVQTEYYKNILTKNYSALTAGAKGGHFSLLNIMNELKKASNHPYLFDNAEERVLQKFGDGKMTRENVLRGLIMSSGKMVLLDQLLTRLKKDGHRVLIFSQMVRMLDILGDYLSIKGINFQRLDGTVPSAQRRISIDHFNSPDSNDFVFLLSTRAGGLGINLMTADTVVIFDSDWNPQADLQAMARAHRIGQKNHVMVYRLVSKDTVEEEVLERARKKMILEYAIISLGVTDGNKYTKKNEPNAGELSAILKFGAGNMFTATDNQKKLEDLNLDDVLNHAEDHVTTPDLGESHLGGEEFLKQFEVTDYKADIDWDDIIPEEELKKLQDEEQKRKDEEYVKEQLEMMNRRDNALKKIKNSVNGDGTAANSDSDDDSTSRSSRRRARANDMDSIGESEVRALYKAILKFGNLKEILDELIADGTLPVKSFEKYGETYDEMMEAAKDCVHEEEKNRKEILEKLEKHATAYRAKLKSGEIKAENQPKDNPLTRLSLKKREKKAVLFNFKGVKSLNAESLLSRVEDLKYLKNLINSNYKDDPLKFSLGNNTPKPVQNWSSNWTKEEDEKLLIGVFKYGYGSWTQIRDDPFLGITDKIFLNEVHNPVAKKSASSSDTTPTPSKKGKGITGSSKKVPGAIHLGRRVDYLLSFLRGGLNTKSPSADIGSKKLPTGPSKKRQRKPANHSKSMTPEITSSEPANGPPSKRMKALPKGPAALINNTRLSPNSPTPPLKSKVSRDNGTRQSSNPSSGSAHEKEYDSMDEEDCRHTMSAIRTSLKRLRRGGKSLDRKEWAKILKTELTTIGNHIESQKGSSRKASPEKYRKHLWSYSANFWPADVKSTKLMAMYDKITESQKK

Regarding `CCC1CN(C(=O)c2ccc(Cl)cc2O)CCN1C(C)C` (stereo not given), the Percent Effect in test [1] is -4.41%; in test [2], 2.7%; in test [3], 8.13%; with Trypanosoma cruzi, 6.5%; in test [4], 11.5%; in [5] it was 6.34%. In addition, the Percent Effect is 12.9% in the test listed under Homo sapiens, 4.79% in test [6], 9.76% in test [7] and -3.73% in [8].

Turning to `O=C(O)c1cc(-c2cccnc2)cc(S(=O)(=O)N2CCCCCC2)c1`, the Percent Effect in test [1] was -7.1%; in test [2], 5.41%; in [3], 3.44%; in the test on Trypanosoma cruzi, -3.4%; in test [4], 0.35%; in test [5], 12.7%. Also, the Percent Effect was 8.29% in the test filed under Homo sapiens, 5.85% in test [6], -2.44% in test [7] and -1.87% in test [8].

In the case of `CC(c1cccc(S(N)(=O)=O)c1)N(C)CCOc1ccccc1` (stereo not given), the Percent Effect was -0.74% in [1]; -15.6% in test [2]; 10.5% in [3]; -4.48% with Trypanosoma cruzi; -5.12% in test [4]; 2.1% in [5]. In addition, the Percent Effect in the test listed under Homo sapiens is 14.4%; in test [6] it was -1.96%; in test [7] it was -2.35%; in test [8] it was 1.25%.

For the compound `CC(C)N(C)CC(=O)N1CCCC(c2ccc(C(=O)O)cc2)C1` (stereo not given), the Percent Effect in test [1] is -7.71%; in [2], 5.41%; in test [3] it was 3.58%; in the test on Trypanosoma cruzi, 8.44%; in test [4] it was -1.05%; in test [5], 1.71%. Further, the Percent Effect in the test listed under Homo sapiens was -11.9%; in [6] it was 7.98%; in test [7], 17.1%; in test [8] it was -2.58%.

For the compound `Cc1ccccc1OCCC(=O)N1CCCC(n2cncn2)C1` (stereo not given), the Percent Effect was -5.79% in test [1]; 5.13% in test [2]; 4.87% in test [3]; 0.657% with Trypanosoma cruzi; 5.33% in test [4]; 4.52% in test [5]. Besides, the Percent Effect in the test listed under Homo sapiens was 0.995%; in test [6], 1.44%; in test [7], 10.8%; in test [8], -3.4%.

As for `Cc1ccc(C(=O)N2CCN(CCC(C)(C)C)CC2)c(=O)[nH]1`, the Percent Effect in test [1] was -4.94%; in test [2], 5.13%; in test [3], 4.25%; in the test on Trypanosoma cruzi, -0.845%; in test [4] it was -0.82%; in test [5], -1.79%. For the same compound, the Percent Effect was determined as 12% in the test listed under Homo sapiens, 3.35% in test [6], 1.21% in test [7] and 1.43% in [8].

On to `Cc1nc(-c2ccc(C(=O)O)cc2)cc(C2CCN(C(C)C)C2)n1` (stereo not given), for which the Percent Effect in [1] was -2.82%; in test [2] it was 12%; in test [3], -4.91%; with Trypanosoma cruzi, -1.18%; in test [4] it was 4.87%; in test [5], 10.7%. Moreover, the Percent Effect in the test listed under Homo sapiens is 8.94%; in test [6], 5.29%; in test [7] it was 15%; in [8], -22.5%.

For the compound `Cc1nc(CN2CCC3(CC2)NC(=O)CC3c2ccccc2)cs1` (stereo not given), the Percent Effect is -3.5% in test [1]; -1.3% in test [2]; -0.193% in test [3]; 0.375% with Trypanosoma cruzi; -0.913% in test [4]; 9.19% in [5]. For the same compound, the Percent Effect in the test filed under Homo sapiens was 4.58%; in [6] it was 8.7%; in test [7], 12.5%; in [8] it was -9.48%.

In the case of `O=C1NC2(CCN(Cc3cccnc3)CC2)CC1c1ccncc1` (stereo not given), the Percent Effect in [1] was -3.31%; in [2], 6.49%; in test [3], -5.51%; with Trypanosoma cruzi, -7.69%; in [4] it was -0.405%; in [5], 19%. Besides, the Percent Effect is -18.7% in the test listed under Homo sapiens, 1.58% in test [6], 10.3% in test [7] and 4.74% in [8].

With `CN(C(=O)Cc1c[nH]c2ccccc12)C1CCN(c2ccccn2)CC1`, the Percent Effect is -4.77% in test [1]; 2.67% in test [2]; -1.22% in test [3]; -3.81% in the test with Trypanosoma cruzi; 1.77% in [4]; 4.16% in test [5]. Moreover, the Percent Effect in the test filed under Homo sapiens is 31.5%; in test [6], 3.68%; in test [7] it was 0%; in test [8], -14.4%.

Consider `COc1ncccc1CNC(=O)NCCNC(=O)c1ccco1`, for which the Percent Effect in test [1] was -2.62%; in test [2] it was 13.3%; in test [3], -3.85%; with Trypanosoma cruzi it was 6.83%; in [4] it was 1.33%; in test [5], 16%. Further, the Percent Effect in the test listed under Homo sapiens is 18.4%; in test [6] it was 4.74%; in [7] it was 12.8%; in [8] it was -6.18%.

Take `CC(C)CN1CCN(C(=O)NCc2cccnc2-n2cccn2)CC1`: the Percent Effect in test [1] was -3.93%; in test [2], 16%; in test [3], -3.1%; in the test with Trypanosoma cruzi, -6.02%; in test [4], -2.22%; in test [5] it was 10.4%. In addition, the Percent Effect in the test listed under Homo sapiens is 2.63%; in [6], 5.79%; in test [7], 7.69%; in [8], -11.7%.
